The target of test [1] is T1, Aspartate--tRNA(Asp/Asn) ligase (Mycobacterium tuberculosis (strain ATCC 25618 / H37Rv)) (UniProt P9WFW3). Further: in the data most compounds retested in dose-response had high values.
T1 sequence (whole entry): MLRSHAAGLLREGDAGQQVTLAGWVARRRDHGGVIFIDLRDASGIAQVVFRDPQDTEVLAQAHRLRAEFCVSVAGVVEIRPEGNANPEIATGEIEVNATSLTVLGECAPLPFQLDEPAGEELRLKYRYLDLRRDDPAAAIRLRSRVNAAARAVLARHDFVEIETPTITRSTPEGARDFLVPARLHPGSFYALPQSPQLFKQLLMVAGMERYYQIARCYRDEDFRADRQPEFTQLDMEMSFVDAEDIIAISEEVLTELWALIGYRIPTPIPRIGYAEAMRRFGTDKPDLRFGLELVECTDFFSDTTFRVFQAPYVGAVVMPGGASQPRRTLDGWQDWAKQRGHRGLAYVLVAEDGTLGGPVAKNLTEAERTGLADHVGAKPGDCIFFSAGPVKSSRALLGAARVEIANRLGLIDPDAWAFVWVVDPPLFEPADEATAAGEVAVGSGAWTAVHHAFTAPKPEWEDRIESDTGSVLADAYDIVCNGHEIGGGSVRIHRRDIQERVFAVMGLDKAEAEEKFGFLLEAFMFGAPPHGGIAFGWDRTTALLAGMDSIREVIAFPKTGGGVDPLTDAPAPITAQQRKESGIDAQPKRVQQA
The test is described as follows: Assay for Asp RNA synthetase-1 from Mycobacterium tuberculosis. It is filed as functional. Also noted: scale not given: direction of the effect not stated beside the values. The note with it: 30 µM.

For test [2], the target named is Shiga toxin 2 (Escherichia coli O157:H7) (UniProt P09385+P09386). The test is described as follows: E. coli 0.157:H7 Shiga Toxin SOP - stx2 screening assay. It counts as functional. Also noted: scale not given: direction of the effect not stated beside the values. The note with it: 30 µM.

Each structure is given as a SMILES string.

Turning to `Cc1cc(C)n(CC2CN(Cc3nc(-c4ccoc4)no3)CCO2)n1` (stereo not drawn), the Percent Effect in test [1] is 5.71%; in test [2] it was 28.8%.

For `CC(C)n1[nH]c(=O)c2c1NC(=O)CC2c1ccc2ncccc2c1` (stereo not drawn), the Percent Effect in test [1] was -3.5%; in test [2], -15.3%.

As for `OC(COCc1ccccc1Cl)CN1CC(n2cccn2)C1` (stereo not drawn), the Percent Effect worked out at 0.411% in test [1] and 29.1% in test [2].

For `O=C(NCC(O)c1cccs1)c1cccc(Cl)c1` (stereo not drawn), the figures for the Percent Effect in test [1] and in test [2] were -5.75% and -20.5%, respectively.

As to `Cc1cnn(C2CCCN(C(=O)Cc3cn4ccccc4n3)C2)c1` (stereo not drawn), the Percent Effect in test [1] is -6.71%; in test [2] it was -40.6%.

On to `CS(=O)(=O)NCCNC(=O)C1(c2cccc(Cl)c2)CC1`, for which the Percent Effect in test [1] is -2.17%; in test [2], -2.54%.

Regarding `Cc1occc1C(=O)N1CCC2(CCC(C(=O)NCC3CC3)O2)CC1` (stereo not drawn), the values for the Percent Effect in test [1] and in test [2] were -0.182% and -6.83%, respectively.

As to `CN1CCOC(CNCc2cccc(OCC(F)(F)F)c2)C1` (stereo not drawn), the results for the Percent Effect in test [1] and in test [2] were -2.34% and 2.68%, respectively.

Consider `Cc1ccc(NC(=O)C2CSCN2C(=O)c2cc[nH]n2)c(C)c1` (stereo not drawn), for which the Percent Effect in test [1] is -3.15%; in test [2] it was 12%.

As to `Cc1cccc(CN2C[C@@H]3CN(C(=O)NC(C)C)C[C@@H]3C2=O)c1`, the Percent Effect in test [1] was 0.565%; in test [2], -52.1%.

With `CN(Cc1cnn(C)c1)C(=O)NC1CCN(c2ncccn2)CC1`, the figures for the Percent Effect in test [1] and in test [2] were -1.27% and 10.9%, respectively.

On to `Cc1nccc(N2CCC(=O)N(Cc3ccc(F)cc3)C(C(C)C)C2)n1` (stereo not drawn), for which the Percent Effect was -2.67% in test [1] and -4.25% in test [2].

With `CN1CCN(Cc2cccnc2)C2(CCN(c3ncc(F)cn3)C2)C1=O` (stereo not drawn), the Percent Effect in test [1] is 4.87%; in test [2], -19.6%.

Take `O=C1CC(c2ccsc2)c2c(n(C3CCOCC3)[nH]c2=O)N1` (stereo not drawn): the Percent Effect in test [1] was -2.53%; in test [2], -30.3%.

As to `N#Cc1cccc(S(=O)(=O)NC(=O)COC2CCCC2)c1`, the Percent Effect in test [1] was 1.85%; in test [2] it was -31%.

As to `CC(=O)N1CCN(C(=O)NCc2csc(Br)c2)CC1`, the Percent Effect in test [1] came out at 0.204%; in test [2], 5.42%.

On to `CNc1cc(N2CCCC2CNCc2ccccn2)ncn1` (stereo not drawn), for which the Percent Effect is 1.56% in test [1] and -35.2% in test [2].

As for `CNC(=O)c1cccc(C2CNCCN2C)c1` (stereo not drawn), the results for the Percent Effect in test [1] and in test [2] were -2.1% and -13.8%, respectively.

In the case of `CC(C)CC(=O)N1CCc2nc(N3CCOCC3)nc(NC(C)C)c2C1`, the Percent Effect in test [1] was -3.63%; in test [2], 6.88%.

Values taken from ChEMBL document CHEMBL3988442, “University of Dundee, Small-Polar-MMV Screening Library” (2021).
